# The supplement of paper PMC9135407
# Values joined by “and” are separate entries in the source; they are usually repeats but may differ in a detail not shown here. Equal entries are not always repeated. Structures can show the parent of a compound that is named as a salt. Among all 5,800 compounds or so, about 620 (11%) showed activity. The full list was thinned out, with actives kept by preference. Unmarked numbers belong to inactive results.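 The calls were made as follows: active = score above a cut-off or among the top three wells of a plate; in these data no inactive exceeds 0.85.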
# System: primary human hepatic stellate cells (donor 1)
# Assay: scaled lipid accumulation score (0 = DMSO-like, 1 = nortriptyline-like); higher = stronger HSC inactivation (lipid re-accumulation), active = hit call of the paper
# Details: 48 h
# [1] = library stock concentration: 3.33 mM
# [2] = library stock concentration: 10 mM
# [3] = library stock concentration: 80 uM
# [4] = library stock concentration: 400 uM
# [5] = library stock concentration: 2 mM
# [6] = library stock concentration: 1 mM
compound,measurement,setting,value
CN1CC[C@@H](c2c(O)cc(O)c3c(=O)cc(-c4ccccc4Cl)oc23)[C@@H]1CO,scaled lipid accumulation score,[1],≤ -0.009
same,scaled lipid accumulation score,[2],0.465
CN(C)c1nc(N)c(C(=O)Nc2cccnc2)nc1Cl [ACDPP hydrochloride],scaled lipid accumulation score,[2],≤ -0.001
CS(=O)(=O)c1ccc(C(=O)Nc2ccc(Cl)c(-c3ccccn3)c2)c(Cl)c1 [Vismodegib (GDC-0449)],scaled lipid accumulation score,[1],0.002
same,scaled lipid accumulation score,[2],≤ 0
CN1CCN(S(=O)(=O)c2ccc(-c3cnc(N)c(C(=O)Nc4cccnc4)n3)cc2)CC1 [listing 1 of 2 here],scaled lipid accumulation score,[2],1.02 (active)
CS(=O)(=O)c1ccc(-c2cnc(N)c(C(=O)Nc3ccccc3)n2)cc1 [listing 1 of 2 here],scaled lipid accumulation score,[2],0.907 (active)
CN1CCN(S(=O)(=O)c2ccc(-c3cnc(N)c(C(=O)Nc4cccnc4)n3)cc2)CC1 [listing 2 of 2 here],scaled lipid accumulation score,[1],0.821
CS(=O)(=O)c1ccc(-c2cnc(N)c(C(=O)Nc3ccccc3)n2)cc1 [listing 2 of 2 here],scaled lipid accumulation score,[3],0.017
same,scaled lipid accumulation score,[4],≤ 0
same,scaled lipid accumulation score,[5],≤ 0
same,scaled lipid accumulation score,[1],0.225
same,scaled lipid accumulation score,[2],0.489
Cl.O=C([O-])c1ccc(-c2c3nc(c(-c4ccc(C(=O)O)cc4)c4nc(c(-c5ccc(C(=O)O)cc5)c5ccc([nH]5)c(-c5ccc(C(=O)[O-])cc5)c5ccc2[n-]5)C=C4)C=C3)cc1.[Mn+3] [MnTBAP chloride],scaled lipid accumulation score,library stock concentration: 5.7 mM,≤ -0.012
Cc1cn([C@H]2O[C@@H](CO)[C@H](O)[C@H]2F)c(=O)[nH]c1=O [Clevudine],scaled lipid accumulation score,[1],≤ 0
same,scaled lipid accumulation score,[2],≤ 0
O=C(CCC/C=C\C[C@H]1C(=O)C[C@@H](O)C1/C=C/[C@@H](O)CCc1ccccc1)NC(CO)CO (stereo partly drawn) [17-phenyl trinor Prostaglandin E2 serinol amide],scaled lipid accumulation score,[6],≤ 0
NC(=O)N[C@@H](CCC(=O)O)C(=O)O,scaled lipid accumulation score,[2],≤ 0
O=C(Oc1cc(S(=O)(=O)c2ccccc2)ccc1[N+](=O)[O-])c1ccc(Cl)cc1,scaled lipid accumulation score,[1],≤ -0.009
same,scaled lipid accumulation score,[2],≤ 0
S=C(NCc1ccc2c(c1)OCO2)N1CCN(c2ncnc3c2oc2ccccc23)CC1 [Amuvatinib  (MP-470) (0.4 mM)],scaled lipid accumulation score,[4],0.042
S=C(NCc1ccc2c(c1)OCO2)N1CCN(c2ncnc3c2oc2ccccc23)CC1 [Amuvatinib (MP-470)],scaled lipid accumulation score,[1],0.006
same,scaled lipid accumulation score,[2],≤ 0
S=C(NCc1ccc2c(c1)OCO2)N1CCN(c2ncnc3c2oc2ccccc23)CC1,scaled lipid accumulation score,[3],0.069
same,scaled lipid accumulation score,[4],≤ -0.009
same,scaled lipid accumulation score,[5],0.025
same,scaled lipid accumulation score,[2],0.035
S=C(NCc1ccc2c(c1)OCO2)N1CCN(c2ncnc3c2oc2ccccc23)CC1 [Amuvatinib  (MP-470) (2 mM)],scaled lipid accumulation score,[5],0.074
S=C(NCc1ccc2c(c1)OCO2)N1CCN(c2ncnc3c2oc2ccccc23)CC1 [Amuvatinib  (MP-470) (10 mM)],scaled lipid accumulation score,[2],0.068
O=C(O)[C@H]1NCCC[C@H]1C(=O)O,scaled lipid accumulation score,[2],≤ 0
C[S+]([O-])c1ccc(-c2nc(-c3ccc(F)cc3)c(-c3ccncc3)[nH]2)cc1 (stereo not drawn),scaled lipid accumulation score,[3],0.004
same,scaled lipid accumulation score,[4],≤ -0.009 and ≤ -0.005
same,scaled lipid accumulation score,[6],≤ 0
same,scaled lipid accumulation score,[5],0.017 and ≤ -0.005
same,scaled lipid accumulation score,[1],≤ 0
same,scaled lipid accumulation score,library stock concentration: 13.2 mM,≤ -0.012
CCCCCC=CC=CC(O)CCCCCCCC(=O)OCC(COC(=O)CCCCCCCC=CC=CC(O)CCCCC)OC(=O)CCCCCCCC=CC=CC(O)CCCCC (stereo not drawn) [Hydroxy Linoleins],scaled lipid accumulation score,[6],0.061
N#CCNC(=O)c1ccc(-c2ccnc(Nc3ccc(N4CCOCC4)cc3)n2)cc1 [Momelotinib (CYT387) (0.4 mM)],scaled lipid accumulation score,[4],≤ -0.005
N#CCNC(=O)c1ccc(-c2ccnc(Nc3ccc(N4CCOCC4)cc3)n2)cc1 [listing 1 of 2 here],scaled lipid accumulation score,[3],≤ -0.009
same,scaled lipid accumulation score,[4],0.038
same,scaled lipid accumulation score,[5],≤ -0.009
same,scaled lipid accumulation score,[2],0.768
N#CCNC(=O)c1ccc(-c2ccnc(Nc3ccc(N4CCOCC4)cc3)n2)cc1 [Momelotinib (CYT387) (2 mM)],scaled lipid accumulation score,[5],0.858 (active)
N#CCNC(=O)c1ccc(-c2ccnc(Nc3ccc(N4CCOCC4)cc3)n2)cc1 [listing 2 of 2 here],scaled lipid accumulation score,[1],1.05 (active)
same,scaled lipid accumulation score,[2],0.922 (active)
O=C(Nc1ccc(-c2ccnc(Nc3ccc(N4CCOCC4)cc3)n2)cc1)[C@@H]1CCCN1,scaled lipid accumulation score,[2],1.06 (active)
c1ccc2c(Oc3nc(Nc4ccc(N5CCOCC5)cc4)c4ncn(C5CCCCC5)c4n3)cccc2c1 [Purmorphamine],scaled lipid accumulation score,[6],≤ 0
same,scaled lipid accumulation score,[1],≤ 0
same,scaled lipid accumulation score,[2],0.032
O=C(Nc1ccc(-c2ccnc(Nc3ccc(N4CCOCC4)cc3)n2)cc1)C1CCCN1 (stereo not drawn),scaled lipid accumulation score,[3],≤ 0
same,scaled lipid accumulation score,[4],0.007
same,scaled lipid accumulation score,[5],0.036
same,scaled lipid accumulation score,[1],0.063
same,scaled lipid accumulation score,[2],0.662
N#CCNC(=O)c1ccc(-c2ccnc(Nc3ccc(N4CCOCC4)cc3)n2)cc1 [Momelotinib (CYT387) (10 mM)],scaled lipid accumulation score,[2],0.945 (active)
CC1=C(/C=C/C(=C/C=C/C(C)=C/C(=O)O)c2ccc(C)cc2)C(C)(C)CCC1,scaled lipid accumulation score,[2],≤ -0.001
CCCCCC=CCC=CCC=CCCCCCCC(=O)OC [Dihomo-.gamma.-Linolenic Acid methyl ester],scaled lipid accumulation score,[6],0.037
CC(C)CC(N)=O,scaled lipid accumulation score,[2],0.291
CC(C)CC(N)=O [Isovaleramide],scaled lipid accumulation score,[1],≤ 0
same,scaled lipid accumulation score,[2],≤ -0.001
Cc1ncc2ccccc2c1C#N [4-Cyano-3-methylisoquinoline],scaled lipid accumulation score,[1],≤ 0
"CC(=O)NC1[C@@H](O)OC(CO)[C@@H](O)[C@H]1O[C@H](C)C(=O)O (stereo in doubt) [Muramic acid, N-acetyl]",scaled lipid accumulation score,,≤ 0
CCC(=O)Oc1ccc2c(c1)CC[C@@H]1[C@@H]2CC[C@]2(C)[C@@H](OC(=O)CC)CC[C@@H]12,scaled lipid accumulation score,[2],≤ 0
Brc1c(Br)c(Br)c2n[nH]nc2c1Br [Casein Kinase II Inhibitor I],scaled lipid accumulation score,[1],≤ 0
CCN(CCCCOC(=O)c1ccc(OC)c(OC)c1)C(C)Cc1ccc(OC)cc1 (stereo not drawn) [Mebeverine hydrochloride],scaled lipid accumulation score,,0.362
same,scaled lipid accumulation score,[2],≤ 0
CCN(CC)CCCCCCCCOC(=O)c1cc(OC)c(OC)c(OC)c1.Cl [TMB-8 hydrochloride],scaled lipid accumulation score,[2],1.03 (active)
CCCCOc1cc(C(=O)OCCN(CC)CC)ccc1N [Oxybuprocaine HCl],scaled lipid accumulation score,[1],≤ 0
same,scaled lipid accumulation score,[2],0.338
CCN(CC)CCOC(=O)c1cc(Cl)c(N)cc1OC [SDZ 205-557 hydrochloride],scaled lipid accumulation score,[2],0.003
CCCOc1ccc(C(=O)OCCN(CC)CC)cc1N [Proparacaine HCl],scaled lipid accumulation score,[1],≤ 0
same,scaled lipid accumulation score,[2],≤ 0
CCCOc1ccc(C(=O)OCCN(CC)CC)cc1N [Proxymetacaine],scaled lipid accumulation score,[2],0.166
CCCOc1ccc(C(=O)OCCN(CC)CC)cc1N [Proparacaine hydrochloride],scaled lipid accumulation score,,≤ 0
same,scaled lipid accumulation score,library stock concentration: 6 mM,≤ 0
CCN(CC)CCCCCCCCOC(=O)c1cc(OC)c(OC)c(OC)c1,scaled lipid accumulation score,library stock concentration: 12.6 mM,1.02 (active)
CCCCOc1cc(C(=O)OCCN(CC)CC)ccc1N [Benoxinate hydrochloride],scaled lipid accumulation score,,0.276
"CCN(CC)CCOC(=O)c1cc(Cl)c(N)cc1OC [SDZ-205,557 hydrochloride]",scaled lipid accumulation score,[2],0.051
